# Measured values from ChEMBL document CHEMBL3988442, “University of Dundee, Small-Polar-MMV Screening Library” (2021).
# Hit rate of the full screen: of about 69,000 compounds, about 1,000 (1.4%) showed an effect of 50% or more. This excerpt belongs to a sample that is enriched for strong results.
# System: Leishmania donovani
# Assay: Leishmania intramacrophage assay
# Format: functional, organism-based
# Design: scale not given: in the data most compounds retested in dose-response had high values
smiles,measurement,setting,value
COCCNC(=O)[C@H]1CN(Cc2cccs2)C[C@H]2OCC[C@@H]12.O=C(O)C(F)(F)F,Percent Effect,"30.3 µM, […]",-23.24%
Cn1cc(-c2cc(C(F)(F)F)nn2CCC#N)cn1,Percent Effect,"30.3 µM, […]",-0.6212%
CCCn1nccc1-c1nccnc1CC1CCN(C(C)=O)CC1,Percent Effect,"30.3 µM, […]",-24.99%
NCCn1nc(C2CCN(C(=O)CC3CCCCC3)C2)c2nccnc21 (stereo not given),Percent Effect,"30 µM, 30.03 µM",-5.021%
Nc1ccc(C(=O)N2C[C@@H]3CC[C@H](C2)N(Cc2ccccc2)C3)cn1,Percent Effect,"30.3 µM, […]",19.02%
COC1COC2(CCN(CC3CC3)CC2)C1.O=C(O)C(F)(F)F (stereo not given),Percent Effect,"30.3 µM, […]",18.41%
COCCC(=O)N1C[C@@H](c2ccc(F)c(F)c2)[C@@]2(CCCC(=O)N2)C1,Percent Effect,"30.3 µM, […]",28.03%
COC(=O)N1CCCC(C(=O)NCCc2c[nH]c3cc(C)ccc23)C1 (stereo not given),Percent Effect,"30.3 µM, […]",6.757%
Cc1ccc(C2CSCCN2C(=O)c2ccc(C(N)=O)cc2)o1 (stereo not given),Percent Effect,"30 µM, 30.03 µM",7.343%
Cc1nccnc1N1C[C@H](NC(=O)CNS(C)(=O)=O)[C@@H](C2CC2)C1,Percent Effect,"30.3 µM, […]",8.886%
Cn1nc(C(=O)N2CCCC2)c2c1CN(CC1CCOCC1)C2,Percent Effect,"30.3 µM, […]",-0.9877%
Cn1nc(C(=O)N2CCOCC2)c2c1CN(CC1CC1)C2.O=C(O)C(F)(F)F.O=C(O)C(F)(F)F,Percent Effect,"30.3 µM, […]",55.32%
Cn1nc(C(=O)N2CCOCC2)c2c1CN(CC1CCC1)C2,Percent Effect,"30.3 µM, […]",23.43%
CC(C)(C)C(=O)NCCC(=O)NC(C)(C)c1ccc2c(c1)OCO2,Percent Effect,"30.3 µM, […]",2.237%
Cc1cnc(N2CCc3onc(COc4cccnc4)c3C2)nc1,Percent Effect,"30.3 µM, […]",77.52%
O=C(N1CCCC1)N1CCc2onc(COc3cccnc3)c2C1.O=C(O)C(F)(F)F,Percent Effect,"30.3 µM, […]",0.9186%
c1cncc(OCc2noc3c2CN(Cc2ccoc2)CC3)c1,Percent Effect,"30 µM, 30.03 µM",10.86%
CNS(=O)(=O)Cc1ccc(CNC(=O)c2cccc(C)n2)cc1,Percent Effect,"30 µM, 30.03 µM",36.89%
Cc1cc2c(cc1NC(=O)NC(C)(C)C)OCO2,Percent Effect,"30.3 µM, […]",-22.07%
Cc1nnc(CN(CCc2ccccc2)C2CCN(C)CC2)s1,Percent Effect,"30.3 µM, […]",1.604%
NCCn1nc(C2CCN(Cc3ccc(Cl)c(Cl)c3)C2)c2nccnc21 (stereo not given),Percent Effect,"30 µM, 30.03 µM",52.46%
NCCn1nc(C2CCN(Cc3ccccc3)C2)c2nccnc21 (stereo not given),Percent Effect,"30.3 µM, […]",5.976%
NCCn1nc(C2CCN(Cc3ccccc3Cl)C2)c2nccnc21 (stereo not given),Percent Effect,"30.3 µM, […]",9.93%
Clc1cccc2c3c([nH]c12)CCN(Cc1cc2n(n1)CCNC2)C3,Percent Effect,"30.3 µM, […]",28.65%
Clc1cccc2c3c([nH]c12)CCN(Cc1cc2n(n1)CCCNC2)C3,Percent Effect,"30.3 µM, […]",94.36%
c1ccc2c3c([nH]c2c1)CN(Cc1cc2n(n1)CCNC2)CC3,Percent Effect,"30.3 µM, […]",19.37%
COc1ccc(C(C)N(C)Cc2c(C(C)C)[nH]c3ncccc23)cc1 (stereo not given),Percent Effect,"30.3 µM, […]",-22.28%
CCN1CCCC1CN(CCN(C)C)S(=O)(=O)c1ccccc1C#N (stereo not given),Percent Effect,"30.3 µM, […]",13.5%
O=C(OCC1CCN(c2ccccc2)C1)c1cscn1 (stereo not given),Percent Effect,"30.3 µM, […]",51.5%
O=C(OCC1CCCN(C(=O)c2ccccc2)C1)c1cscn1 (stereo not given),Percent Effect,"30.3 µM, […]",-48.09%
COCc1nc(C(=O)OCC2CCN(c3ccccc3)C2)cs1 (stereo not given),Percent Effect,"30.3 µM, […]",-78.1%
COc1cc(C(=O)N(Cc2ccc(F)cc2)C2CC2)cc2c1OCCO2,Percent Effect,"30 µM, 30.03 µM",14.84%
CCCNC(=O)N1CCc2ccc(S(=O)(=O)N3CCOCC3)cc2C1,Percent Effect,"30.3 µM, […]",11.75%
CC1=C(CCN2C[C@H](O)[C@@H](N3CCOCC3)C2)C(C)(C)CCC1,Percent Effect,"30.3 µM, […]",-12.68%
CC1=C(CCN2CC[C@@H](N3CCC(O)CC3)[C@H](O)C2)C(C)(C)CCC1,Percent Effect,"30.3 µM, […]",56.28%
CC1=C(CCN2CCCC(O)C2)C(C)(C)CCC1 (stereo not given),Percent Effect,"30.3 µM, […]",25.33%
Cc1ccc(N(Cc2ccco2)C(=O)CC2=NN(C)C(=O)C2)cc1,Percent Effect,"30.3 µM, […]",6.943%
Cc1nc(C2(O)CCCNCC2)sc1CCOc1ccccc1.Cl (stereo not given),Percent Effect,"30.3 µM, […]",4.476%
COc1ccc(OCCc2sc(C3(O)CCCNCC3)nc2C)cc1.Cl (stereo not given),Percent Effect,"30 µM, 30.03 µM",10.27%
CCN1CCCC(O)(c2nc(C)c(CCOc3ccc(F)cc3)s2)CC1 (stereo not given),Percent Effect,"30.3 µM, […]",11.02%
COc1ccc(OCc2sc(C3(O)CCCNCC3)nc2C)cc1.Cl (stereo not given),Percent Effect,"30 µM, 30.03 µM",9.769%
CC(=O)NCc1nc(CCOc2ccc(Cl)cc2)no1,Percent Effect,"30.3 µM, […]",7.139%
Cc1nc(C2(O)CCCNCC2)sc1CCOc1ccc(Cl)cc1.Cl (stereo not given),Percent Effect,"30 µM, 30.03 µM",92.94%
CCCN1CCCC(O)(c2nc(C)c(COc3ccccc3)s2)CC1 (stereo not given),Percent Effect,"30.3 µM, […]",-5.482%
CC(C)(C)c1ncc(C(=O)NCCNS(C)(=O)=O)s1,Percent Effect,30 µM,20.12%
CCOc1ccccc1C(CC(=O)Nc1ccc(C)cn1)NC(C)=O (stereo not given),Percent Effect,"30 µM, 30.03 µM",34.79%
COc1ccc2c(ccn2CCC(=O)Nc2n[nH]c(CC(C)C)n2)c1,Percent Effect,"30.3 µM, […]",-2.003%
COc1cccc(CCC(=O)N2CCCC(n3cc(C)cn3)C2)c1 (stereo not given),Percent Effect,"30 µM, 30.03 µM",9.343%
Cc1cc(C(=O)N2CCCC2c2noc(C)n2)[nH]n1 (stereo not given),Percent Effect,"30.3 µM, […]",-9.431%
Cc1nc(C)c(C(=O)N2CCC(O)(Cn3ccc4ccncc43)CC2)s1,Percent Effect,"30.3 µM, […]",-5.567%
